Measurements published in PubChem BioAssay.
“And” between values parts separate entries of the source, which are not always exact repeats. Identical values can stand only once. The list shows a part of the results. The source made the active and inactive calls.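 Rule for the calls, unless noted: active = mean inhibition over 43.08%, the solvent-only control mean plus 3 SD; inactive = the rest.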

Experiments:
[1] = biological target: Nuclear receptor coactivator 3 (Homo sapiens) (UniProt Q9Y6Q9); assay: SRC3 coactivator transcriptional activity inhibitors, confirmation, cell-based, luminescence, quadruplicate (AID 588792); details: HEK293 GAL4-SRC3 luciferase reporter, at 3.6 µM, stronger effect = higher value;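 note: 0% = DMSO treated cells and 100% = gossypol at 36 µM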
[2] = system: transactivating tegument protein VP16 (Human herpesvirus 1), Gal4-VP16 luciferase reporter; assay: VP16 transactivation inhibitors, counter-screen for SRC3 inhibitor project, cell-based, luminescence, high throughput (AID 588794; in the data active = inhibition above about 30%); details: mammalian cells, VP16-driven luciferase reporter luminescence; at 3.6 µM; stronger effect = higher value
[3] = biological target: Nuclear receptor coactivator 1 (Homo sapiens) (UniProt Q15788); assay: SRC1 coactivator transcriptional activity inhibitors, confirmation, cell-based, luminescence, quadruplicate (AID 588820;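 active = mean inhibition above 46.68%, the untreated control wells mean plus 3 SD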;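 note: 0% = DMSO wells and 100% = gossypol 36 µM treated wells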); details: HEK293 GAL4-SRC1 luciferase reporter, at 3.6 µM, stronger effect = higher value
[4] = VP16 transactivation inhibitors, counter-screen for SRC1 inhibitor project, cell-based, luminescence, high throughput (AID 588824; in the data active = inhibition above about 25%); details: cell-based VP16 transactivation luciferase luminescence; at 3.6 µM; stronger effect = higher value
[5] = system: transactivating tegument protein VP16 (Human herpesvirus 1); assay: VP16 transactivation reporter inhibitors, counter-screen for SRC2 inhibitor project, cell-based, luminescence, single concentration (AID 652007; in the data active = inhibition above about 36%); details: cell-based VP16 transactivation luciferase reporter, at 8.9 µM, stronger effect = higher value
[6] = biological target: Nuclear receptor coactivator 2 (Homo sapiens) (UniProt Q15596); assay: SRC2 coactivator transcriptional activity inhibitors, confirmation, cell-based, luminescence, HEK293, triplicate (AID 652008;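 active = mean inhibition above 46.5%, the solvent-only control mean plus 3 SD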;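 note: 0% = DMSO-treated cells and 100% = Gossypol at 36 µM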); details: HEK293 GAL4-SRC2 luciferase reporter, at 8.9 µM, stronger effect = higher value
[7] = Gal4-VP16 luciferase reporter inhibitors, counter-screen for COUP-TFII antagonist project, cell-based, luminescence, HEK293 (AID 687007; in the data active = inhibition above about 13%); details: at 8.5 µM, stronger effect = higher value
[8] = biological target: COUP transcription factor 2 (Homo sapiens) (UniProt P24468); assay: NR2F2 transcriptional activity inhibitors, confirmation, cell-based, luciferase reporter, HEK293, triplicate (AID 687008;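 active = mean inhibition over three repeats above a set limit taken from the earlier primary screen, cut at about 38% in these data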;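 note: 100% = cells given the luciferase reporter alone without the COUP-TF2 vector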); details: HEK293 NGFI-A luciferase reporter, luminescence; at 8.5 µM; stronger effect = higher value
[9] = StAR promoter reporter inhibitors, counter-screen for LRH-1 inverse agonist project, cell-based, luminescence, high throughput (AID 651611; in the data active = inhibition above about 28%); details: StAR promoter luciferase reporter counterscreen, at 3.6 µM, stronger effect = higher value
[10] = biological target: Nuclear receptor subfamily 5 group A member 2 (Homo sapiens) (UniProt O00482); assay: LRH-1 (NR5A2) inverse agonists, retest, confirmation, cell-based, luminescence (AID 651613; in the data active = inhibition above about 42%;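 note: HEK293T cells co-transfected with LRH-1 and StAR promoter luciferase reporter; 0% = vehicle wells and 100% = parental cells lacking receptor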); details: cell-based LRH-1 luciferase reporter, inverse agonism; at 3.6 µM; stronger effect = higher value
[11] = biological target: Steroidogenic factor 1 (Homo sapiens) (UniProt Q13285); assay: SF1 (NR5A1) inverse agonists, counter-screen for LRH-1 inverse agonist project, cell-based, luminescence, high throughput (AID 651614; in the data active = inhibition above about 44%;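 note: cells cotransfected with StAR promoter reporter and SF1 expression vector; 0% = vehicle on cells with receptor and 100% = vehicle on cells lacking receptor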); details: cell-based SF1 luciferase reporter, at 3.6 µM, stronger effect = higher value
[12] = VP16 transactivation reporter inhibitors, counter-screen for LRH-1 inverse agonist project, cell-based, luminescence, high throughput (AID 651615; in the data active = inhibition above about 33%); details: Gal4-VP16 luciferase reporter cells, at 3.6 µM, stronger effect = higher value
[13] = biological target: Photoreceptor-specific nuclear receptor (Homo sapiens) (UniProt Q9Y5X4); assay: NR2E3 agonist confirmation in cells, cell-based, luminescence, CHO-S two-hybrid (AID 624378;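 active = average inhibition above a cutoff equal to the mean inhibition of all tested compounds plus one SD, cut at about 70% in these data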;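 note: 0% = DMSO in NR2E3 cells and 100% = DMSO in cells lacking NR2E3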); details: CHO-S mammalian two-hybrid NR2E3-NCOR, luciferase luminescence; at 3.98 µM; stronger effect = higher value
[14] = GAL4-VP16 reporter modulators, confirmation, counter-screen for NR2E3 agonist project, cell-based, luminescence, CHO-S, high throughput (AID 624379;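 active = mean inhibition above a cutoff equal to the average over all tested compounds plus one standard deviation, cut at about 70% in these data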;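 note: 0% = DMSO with VP16-transfected cells and 100% = DMSO with cells lacking VP16; higher means less reporter light so more repression of VP16 activity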); details: CHO-S GAL4-VP16 luciferase reporter, at 3.98 µM, stronger effect = higher value

Measured: inhibition

Chain of Nuclear receptor coactivator 3 (Homo sapiens) (Q9Y6Q9 whole entry, looked up, the tested form may be a part): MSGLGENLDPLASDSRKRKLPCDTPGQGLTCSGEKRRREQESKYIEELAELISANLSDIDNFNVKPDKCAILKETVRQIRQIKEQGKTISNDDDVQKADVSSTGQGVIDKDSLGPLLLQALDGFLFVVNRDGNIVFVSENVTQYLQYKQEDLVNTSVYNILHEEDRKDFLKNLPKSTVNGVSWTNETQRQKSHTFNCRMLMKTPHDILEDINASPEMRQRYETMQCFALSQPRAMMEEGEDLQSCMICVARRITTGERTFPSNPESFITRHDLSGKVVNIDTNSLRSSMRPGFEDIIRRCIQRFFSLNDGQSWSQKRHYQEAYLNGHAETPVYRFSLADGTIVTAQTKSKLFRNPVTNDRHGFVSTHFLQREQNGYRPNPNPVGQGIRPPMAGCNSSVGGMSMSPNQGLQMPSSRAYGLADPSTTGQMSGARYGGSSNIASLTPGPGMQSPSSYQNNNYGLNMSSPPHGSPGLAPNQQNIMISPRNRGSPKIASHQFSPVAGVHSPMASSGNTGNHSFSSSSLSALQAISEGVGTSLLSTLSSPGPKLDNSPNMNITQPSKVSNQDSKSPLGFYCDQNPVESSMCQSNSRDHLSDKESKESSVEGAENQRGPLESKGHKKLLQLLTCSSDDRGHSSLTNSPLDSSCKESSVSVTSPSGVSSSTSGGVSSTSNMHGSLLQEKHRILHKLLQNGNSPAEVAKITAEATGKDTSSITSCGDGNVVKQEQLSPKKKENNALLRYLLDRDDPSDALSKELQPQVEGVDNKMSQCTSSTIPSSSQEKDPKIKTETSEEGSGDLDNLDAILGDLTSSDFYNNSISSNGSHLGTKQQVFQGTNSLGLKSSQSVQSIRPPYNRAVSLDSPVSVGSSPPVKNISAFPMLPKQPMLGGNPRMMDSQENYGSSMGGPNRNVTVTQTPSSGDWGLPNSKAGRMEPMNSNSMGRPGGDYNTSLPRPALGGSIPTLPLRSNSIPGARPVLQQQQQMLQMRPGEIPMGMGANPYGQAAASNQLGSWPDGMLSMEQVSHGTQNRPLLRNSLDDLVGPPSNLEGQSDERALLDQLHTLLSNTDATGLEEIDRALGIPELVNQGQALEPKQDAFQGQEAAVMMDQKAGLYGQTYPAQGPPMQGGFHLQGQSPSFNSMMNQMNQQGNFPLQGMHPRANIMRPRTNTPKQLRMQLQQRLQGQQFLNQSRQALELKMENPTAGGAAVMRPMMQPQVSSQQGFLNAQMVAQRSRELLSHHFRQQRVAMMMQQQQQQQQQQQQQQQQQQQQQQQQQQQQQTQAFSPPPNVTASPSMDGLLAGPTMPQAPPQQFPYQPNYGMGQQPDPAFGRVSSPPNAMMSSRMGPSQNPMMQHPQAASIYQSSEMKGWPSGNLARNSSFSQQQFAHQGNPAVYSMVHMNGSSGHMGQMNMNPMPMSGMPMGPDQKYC
Chain of Nuclear receptor coactivator 2 (Homo sapiens) (Q15596 whole entry, looked up, the tested form may be a part): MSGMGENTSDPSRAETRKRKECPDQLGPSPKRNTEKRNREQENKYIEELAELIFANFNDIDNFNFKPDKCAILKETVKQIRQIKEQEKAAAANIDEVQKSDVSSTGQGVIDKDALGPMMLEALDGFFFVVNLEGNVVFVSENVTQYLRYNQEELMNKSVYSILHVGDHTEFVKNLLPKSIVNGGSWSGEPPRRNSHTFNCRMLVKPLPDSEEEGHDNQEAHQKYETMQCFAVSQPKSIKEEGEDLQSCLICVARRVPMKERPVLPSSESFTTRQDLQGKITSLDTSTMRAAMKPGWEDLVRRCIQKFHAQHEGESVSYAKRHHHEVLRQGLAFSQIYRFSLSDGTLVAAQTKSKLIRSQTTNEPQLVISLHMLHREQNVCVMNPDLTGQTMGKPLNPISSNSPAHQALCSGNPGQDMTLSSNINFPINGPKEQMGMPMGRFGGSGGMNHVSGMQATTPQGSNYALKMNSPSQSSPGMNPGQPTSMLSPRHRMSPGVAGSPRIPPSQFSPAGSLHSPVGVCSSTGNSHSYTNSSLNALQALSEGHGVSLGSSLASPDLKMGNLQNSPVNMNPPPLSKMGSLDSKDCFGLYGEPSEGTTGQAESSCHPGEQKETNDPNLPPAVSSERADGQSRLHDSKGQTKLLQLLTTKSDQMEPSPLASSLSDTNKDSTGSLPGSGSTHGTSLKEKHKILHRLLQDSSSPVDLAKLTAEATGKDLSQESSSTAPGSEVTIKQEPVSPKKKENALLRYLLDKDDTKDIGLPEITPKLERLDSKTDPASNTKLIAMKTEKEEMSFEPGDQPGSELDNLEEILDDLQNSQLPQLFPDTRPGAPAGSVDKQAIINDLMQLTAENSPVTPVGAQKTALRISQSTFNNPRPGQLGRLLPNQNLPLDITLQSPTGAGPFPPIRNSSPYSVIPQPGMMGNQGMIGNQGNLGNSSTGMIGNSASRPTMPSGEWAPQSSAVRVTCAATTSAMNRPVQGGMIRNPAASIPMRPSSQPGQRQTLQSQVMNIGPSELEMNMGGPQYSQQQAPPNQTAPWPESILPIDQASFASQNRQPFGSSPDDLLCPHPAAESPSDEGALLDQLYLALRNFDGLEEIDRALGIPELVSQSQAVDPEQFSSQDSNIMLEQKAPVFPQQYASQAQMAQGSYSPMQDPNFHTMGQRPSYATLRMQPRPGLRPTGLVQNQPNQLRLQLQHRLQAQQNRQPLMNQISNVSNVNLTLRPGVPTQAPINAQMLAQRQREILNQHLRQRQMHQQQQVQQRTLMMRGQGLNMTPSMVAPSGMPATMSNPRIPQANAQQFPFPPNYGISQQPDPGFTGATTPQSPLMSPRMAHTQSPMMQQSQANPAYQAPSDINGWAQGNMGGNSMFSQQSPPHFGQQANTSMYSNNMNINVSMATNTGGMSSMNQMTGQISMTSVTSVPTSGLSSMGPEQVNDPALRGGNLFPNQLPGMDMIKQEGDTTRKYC
Chain of Steroidogenic factor 1 (Homo sapiens) (Q13285 whole entry, looked up, the tested form may be a part): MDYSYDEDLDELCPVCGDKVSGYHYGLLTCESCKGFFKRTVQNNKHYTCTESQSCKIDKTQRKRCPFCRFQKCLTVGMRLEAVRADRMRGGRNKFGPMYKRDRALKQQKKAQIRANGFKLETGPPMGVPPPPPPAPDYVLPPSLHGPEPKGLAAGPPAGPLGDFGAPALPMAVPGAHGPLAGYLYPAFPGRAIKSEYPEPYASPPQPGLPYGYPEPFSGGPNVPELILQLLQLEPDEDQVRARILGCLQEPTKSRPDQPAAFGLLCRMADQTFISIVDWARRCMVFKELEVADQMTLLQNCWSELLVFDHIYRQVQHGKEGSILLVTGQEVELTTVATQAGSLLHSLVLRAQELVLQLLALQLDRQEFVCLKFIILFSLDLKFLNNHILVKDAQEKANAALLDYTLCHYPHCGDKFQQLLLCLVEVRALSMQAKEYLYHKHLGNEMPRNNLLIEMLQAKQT
Chain of Nuclear receptor coactivator 1 (Homo sapiens) (Q15788 whole entry, looked up, the tested form may be a part): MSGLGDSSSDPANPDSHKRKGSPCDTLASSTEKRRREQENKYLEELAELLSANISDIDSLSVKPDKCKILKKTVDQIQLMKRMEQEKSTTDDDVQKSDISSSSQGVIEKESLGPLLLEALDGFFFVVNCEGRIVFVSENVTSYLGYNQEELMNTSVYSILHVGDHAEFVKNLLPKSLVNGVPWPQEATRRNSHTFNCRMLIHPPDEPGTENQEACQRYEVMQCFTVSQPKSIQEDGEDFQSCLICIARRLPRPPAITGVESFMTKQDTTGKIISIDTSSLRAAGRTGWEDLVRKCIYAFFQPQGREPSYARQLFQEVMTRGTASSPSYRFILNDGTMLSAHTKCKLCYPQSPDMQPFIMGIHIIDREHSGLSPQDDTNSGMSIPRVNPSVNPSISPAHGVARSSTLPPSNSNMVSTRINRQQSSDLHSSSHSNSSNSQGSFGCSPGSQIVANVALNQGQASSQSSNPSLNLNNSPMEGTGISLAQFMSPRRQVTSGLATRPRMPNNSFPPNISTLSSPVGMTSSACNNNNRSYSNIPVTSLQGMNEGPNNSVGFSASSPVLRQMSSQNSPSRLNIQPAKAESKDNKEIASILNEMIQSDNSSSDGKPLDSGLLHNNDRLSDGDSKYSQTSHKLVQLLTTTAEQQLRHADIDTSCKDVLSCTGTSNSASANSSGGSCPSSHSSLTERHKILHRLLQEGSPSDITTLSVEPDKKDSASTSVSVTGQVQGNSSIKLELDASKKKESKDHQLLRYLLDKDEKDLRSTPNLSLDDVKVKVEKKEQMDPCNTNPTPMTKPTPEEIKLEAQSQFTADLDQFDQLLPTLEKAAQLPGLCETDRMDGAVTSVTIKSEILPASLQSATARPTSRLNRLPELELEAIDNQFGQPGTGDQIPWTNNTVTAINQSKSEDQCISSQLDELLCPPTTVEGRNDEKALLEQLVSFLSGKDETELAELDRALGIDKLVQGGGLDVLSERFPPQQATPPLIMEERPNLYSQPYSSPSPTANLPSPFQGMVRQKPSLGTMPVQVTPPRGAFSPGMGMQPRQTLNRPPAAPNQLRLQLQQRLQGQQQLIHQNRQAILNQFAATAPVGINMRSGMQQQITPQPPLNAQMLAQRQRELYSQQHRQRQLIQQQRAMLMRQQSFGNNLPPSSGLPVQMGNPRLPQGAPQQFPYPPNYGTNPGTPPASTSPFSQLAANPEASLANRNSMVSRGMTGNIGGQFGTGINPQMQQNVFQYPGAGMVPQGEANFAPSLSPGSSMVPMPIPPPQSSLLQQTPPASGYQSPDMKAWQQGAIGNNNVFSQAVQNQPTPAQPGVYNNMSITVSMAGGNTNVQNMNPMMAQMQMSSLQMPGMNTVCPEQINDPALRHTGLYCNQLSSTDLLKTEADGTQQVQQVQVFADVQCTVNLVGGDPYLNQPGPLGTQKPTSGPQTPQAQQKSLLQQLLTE

C/C(=N\Nc1ncnc2sc(C)c(C)c12)c1ccccn1
inactive: [3] 18.5% | [5] -48.8% | [6] 1.02%
active: [1] 63.2% | [2] 70.1% | [4] 50.4%

CC(=O)c1sc(NC(=O)C2(F)C(F)(F)C(F)(F)C(F)(F)C(F)(F)C2(F)F)nc1C
active: [1] 66.5% | [2] 79% | [3] 60.4% | [4] 84.5%
inactive: [5] 4.16% | [6] 23.9%

CCc1c(C#N)sc(C(N)=O)c1CC
inactive: [1] 27.8% | [2] 20.5% | [3] 20.6% | [4] 13.2% | [5] 8.1% | [6] 25.6%

Cc1c(CC(=O)NCCCC(=O)O)c(=O)oc2cc3c(cc12)CCC(C)(C)O3
inactive: [1] 35.8% | [2] 17.2% | [3] 15.6% | [4] 15.5%
active: [5] 58.8% | [6] 60.9%

S=c1[nH]nc(C2CCCCC2)n1/N=C/c1ccncc1
active: [1] 75.2% | [2] 60.4% | [3] 64.6% | [4] 60.1% | [6] 51.4%
inactive: [5] 10.3%

CCCCCN1C=CC(=C2C(=O)c3ccccc3C2=O)C=C1
inactive: [3] -55.8% | [4] 15.5%
active: [1] 44.2% | [2] 31.3% | [5] 55.1% | [6] 77.3%

C=CC[n+]1c(-c2ccc(C)cc2)csc1Nc1ccc(NC(C)=O)cc1
active: [5] 62.2% | [6] 86.8%
inactive: [1] 29.6% | [2] -12.8% | [3] 4.13% | [4] -3.13%

Cc1[nH]ccc2c1[nH]c1cc(=O)ccc12
active: [1] 56% | [2] 39.5% | [3] 59.1% | [4] 38.7%
inactive: [5] 3.4% | [6] 26%

CCN(c1ccc(OC)cc1)c1ncnc2nc[nH]c12
active: [1] 66.8% | [2] 45.6% | [3] 67.2% | [4] 48.6%
inactive: [5] -3.42% | [6] 45.7%

Cc1ccc2nc(C(F)(F)F)c(C#N)c(N)c2c1
active: [1] 48.2% | [6] 50.1%
inactive: [2] 9.27% | [3] 27.6% | [4] 2.5% | [5] 1.92%

Oc1ccc(Nc2ncnc3scc(-c4ccccc4)c23)cc1
inactive: [1] 38.6% | [3] 41% | [5] -10.2%
active: [2] 35.8% | [4] 31.3% | [6] 57.6%

CCc1ccc(N(CC)c2ncnc3nc[nH]c23)cc1
active: [1] 50.1% | [2] 33% | [3] 56.7% | [4] 36.9% | [6] 50.7%
inactive: [5] 4.69% | [7] -1.24% | [8] 17.4%

CC(C)(C)OC(=O)NCCCCCNC(=O)c1nc[nH]c1C(=O)NCCCCCNC(=O)OC(C)(C)C
active: [4] 35.1%
inactive: [1] 5.02% | [2] 13.7% | [3] -20% | [5] 24.2% | [6] 34.1%

CC(=O)OC1CC2C(C)(C)C(=O)C=CC2(C)C2CCC3(C)C(c4ccoc4)OC(=O)C4OC43C12C (stereo unspecified)
inactive: [3] 25.9% | [6] 6.63%
active: [1] 49.5% | [2] 41.8% | [4] 56.1% | [5] 43.9%

N#CC(c1cccc(Cl)c1)c1ccc2c(C(F)(F)F)cc(C(F)(F)F)nc2n1 (stereo unspecified)
active: [1] 59.4% | [2] 84% | [9] 82.3% | [10] 107% | [11] 95.5% | [12] 88.9%

CC(C)(C)Nc1nc(-c2ccccn2)nc2ccccc12
inactive: [1] 35% | [14] 49.7%
active: [2] 43.1% | [13] 99.2% | [9] 69.1% | [10] 85.6% | [11] 84.7% | [12] 63.9%

Cc1cc(C)c[n+](C(C)C(=O)c2ccc(-c3ccccc3)cc2)c1 (stereo unspecified)
inactive: [1] 16.9%
active: [2] 40.2% | [9] 29.7% | [10] 81.4% | [11] 66.4% | [12] 64.2%

Cc1cc(C)cc(NC(=O)c2ccc([N+](=O)[O-])o2)c1
inactive: [1] 22.4% | [2] 2.31% | [12] 20%
active: [9] 53% | [10] 76.3% | [11] 74.7%

O=C(Nc1ccccc1)Nc1cc(OCC(F)(F)F)cc(OCC(F)(F)F)c1
inactive: [1] 21.7% | [2] 20.5% | [9] 22.9%
active: [10] 71.3% | [11] 54.7% | [12] 54.3%

C#CC(=O)N(c1ccc(OC)c(OC)c1)C(C(=O)NC1CCCC1)c1cccs1 (stereo unspecified)
inactive: [1] 25.2% | [2] -2.4% | [9] 17.7% | [11] 35.4% | [12] 10.9%
active: [10] 57.3%

Cc1ccnc(NC(=O)CCCOc2cc(=O)n(C)c3ccccc23)c1
active: [9] 61% and 59.3% | [10] 91.4% and 81.7% | [11] 67.8% and 59.8%
inactive: [1] 3.13% and 25% | [2] -1.88% and -14.4% | [12] 23.5% and 8.09%

CC(=O)Nc1ccc(-c2csc(NC(=O)Nc3ccccc3)n2)cc1
inactive: [1] 4.6% | [2] -0.97% | [3] -38.2% | [4] -3.98% | [7] -18.8% | [8] 35.7%

COc1ccc2c(c1OC)C(=O)N1c3ccccc3C(=O)N(c3ccccc3F)C21 (stereo unspecified)
inactive: [1] 17.7% | [2] 10.7% | [12] 16.9%
active: [9] 53.5% | [10] 48.5% | [11] 54.1%

O=C(OC12CC3CC(CC(C3)C1)C2)c1ccc(NCc2cc(O)ccc2O)cc1
active: [1] 89.3% | [2] 59.6% | [13] 78.1% | [9] 66.5% | [10] 82.9% | [11] 80.2% | [12] 86% | [5] 95.5% | [6] 96.4% | [7] 79.4% | [8] 103%
inactive: [14] 18.6%

C=CCSc1nsc(NC(=O)Nc2cccc(C(C)=O)c2)n1
inactive: [3] 46.4% | [5] -25.7% | [6] 17.3% | [7] -25.6% | [8] 2.43%
active: [1] 44% | [2] 31.2% | [4] 27.2%

O=C(Nc1ccc(S(=O)(=O)Nc2ccccc2)cc1)c1ccc(CN2CCOCC2)cc1
active: [2] 36% | [10] 56.4% | [11] 57.4% | [12] 57.6%
inactive: [1] 9.71% | [9] 21.8%

O=[N+]([O-])c1ccc(O)c(/C=N/Nc2nc3ccccc3[nH]2)c1
active: [1] 64% | [2] 62.7% | [9] 80.6% | [10] 97.5% | [11] 84.3% | [12] 83%

CC(=NNC(=S)N1CCCC1)c1ccccn1
active: [1] 54.1% | [2] 64.5% | [4] 66.4%

O=C(N/N=C\c1ccc([N+](=O)[O-])s1)c1cncc(Br)c1
inactive: [1] 32.5% | [2] 22.9%
active: [9] 57.4% | [10] 79.7% | [11] 72.9% | [12] 56.9%

O=C(NC1CCCCCCC1)c1cc(COc2ccc3ncccc3c2)on1
inactive: [1] 17.3% | [9] 25.3%
active: [2] 40.2% | [10] 55% | [11] 54.8% | [12] 51.6%

CCCCCc1ccc(OCCCC[n+]2cccc(C)c2)c(CCCCC)c1
inactive: [1] 17.4%
active: [2] 39% | [9] 31.7% | [10] 74.2% | [11] 68.9% | [12] 71.2%

Brc1ccc(C2=Nn3c(nnc3-c3n[nH]c4c3CCC4)SC2)cc1
inactive: [1] 26% | [2] -11.4% | [12] -33.2%
active: [9] 50.6% | [10] 49% | [11] 51%

CN1/C(=C\C(=O)C[n+]2ccc3ccccc3c2)C(C)(C)c2ccccc21
inactive: [1] 24.8%
active: [2] 50.2% | [9] 35.9% | [10] 89.6% | [11] 77.6% | [12] 66.7%

CCC(C)(C)c1ccc(OCCCC[n+]2ccccc2)c(C(C)(C)CC)c1
active: [2] 37.4% | [10] 64% | [11] 55.6% | [12] 60.8%
inactive: [1] 26.1% | [9] 16.3%

C=CCC1(CC=C)CCCN1C(=O)c1cc(COc2ccc(-n3cncn3)cc2)on1
active: [2] 30.2% | [13] 97.4% | [14] 86.5% | [8] 49.6%
inactive: [1] 5.51% | [7] -1.01%

CCN(C(C)=O)c1cnc(C=NNC(N)=S)c2ccccc12
inactive: [1] 39.5% | [2] 29.1%
active: [9] 78.7% | [10] 75.7% | [11] 69.5% | [12] 69.3%

CC1(C)CC[C@]2(C(=O)n3ccnc3)CC[C@]3(C)[C@H](C(=O)C=C4[C@@]5(C)C=C(C#N)C(=O)C(C)(C)[C@@H]5CC[C@]43C)[C@@H]2C1
active: [1] 93.8% | [2] 82% | [4] 93.8%

CCOc1cc(/C=C2\N=C(SC(C)C(N)=O)N(c3ccc(OC(F)F)cc3)C2=O)ccc1O (stereo unspecified)
active: [2] 58% | [9] 59.3% | [10] 65.4% | [11] 73% | [12] 73.1%
inactive: [1] 27.6%

C=CS(=O)(=O)N(Cc1ccccc1Br)[C@H](CO)Cc1ccccc1
inactive: [1] 24.3% | [2] 0.02% | [9] 20.1% | [10] 32.2% | [12] 23.2%
active: [11] 48.7%

COc1ccc(Nc2ccncc2[N+](=O)[O-])cc1
active: [10] 75.5% | [11] 64.4% | [12] 39.3%
inactive: [1] 41.1% | [2] 27.4% | [9] 13.4%
